# Measured values: the supplement of paper PMC6522484
# ± gives the standard deviation of the averaged measurements.
# Legend:
# DLD1 [1] = test: cell viability (CellTiter-Glo) relative to plate median (fraction of plate median); higher = more viable cells; settings: 5 µM; treatment time 24 h; reporter: 7TFP
# How it was run: (§1)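 For this screen, colorectal cancer cell lines carrying stable lentiviral TCF/Wnt firefly luciferase reporters, either 7TFP or TCF4/Wnt, were seeded into 384-well plates. A day's wait of 24 h preceded addition of library compounds at a final 5 µM, which stayed on the cells for 24 h. Firefly luciferase or CellTiterGlo luminescence, read on parallel plates, was normalised to the plate median per well, and the reported value is the mean of two independent replicates.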
# HCT116 = test: as above; settings: 5 µM; treatment time 24 h; reporter: TCF4/Wnt
# How it was run: as §1
# SW480 [2] = test: as above; settings: 5 µM; treatment time 24 h; reporter: 7TFP
# How it was run: as §1
# DLD1 [3] = test: TCF/Wnt firefly luciferase reporter signal relative to plate median (fraction of plate median); higher = higher Wnt reporter signal; settings: 5 µM; treatment time 24 h; reporter: 7TFP
# How it was run: as §1
# SW480 [4] = test: as above; settings: 5 µM; treatment time 24 h; reporter: 7TFP
# How it was run: as §1
SMILES,cell viability (DLD1 [1]),cell viability (HCT116),cell viability (SW480 [2]),TCF/Wnt firefly luciferase reporter signal (DLD1 [3]),TCF/Wnt firefly luciferase reporter signal (SW480 [4])
COc1ccc(-c2coc3cc(O)cc(O)c3c2=O)cc1,1.01 ± 0.065,0.888 ± 0.016,1.01 ± 0.044,0.985 ± 0.16,1.05 ± 0.064
CO[C@@]1(NC(=O)Cc2cccs2)C(=O)N2C(C(=O)O)=C(COC(N)=O)CS[C@@H]21,1.06 ± 0.078,1.08 ± 0.2,0.968 ± 0.023,1.07 ± 0.11,0.887 ± 0.021
N=C(N)NCCCCNC(=N)N,0.922 ± 0.0085,0.978 ± 0.1,0.965 ± 0.017,0.994 ± 0.14,1.04 ± 0.067
Nc1cc(N2CCCCC2)nc(N)[n+]1[O-],1.01 ± 0.047,0.972 ± 0.054,1 ± 0.04,1.04 ± 0.11,0.943 ± 0.062
Cc1cc2nc3c(=O)[nH]c(=O)nc-3n(C[C@H](O)[C@H](O)[C@H](O)CO)c2cc1C,0.984 ± 0.052,0.919 ± 0.051,0.974 ± 0.016,1.07 ± 0.035,0.907 ± 0.021
O=C(O)c1cc(=O)c2c(Cl)cc(Cl)cc2[nH]1,0.944 ± 0.12,0.968 ± 0.059,0.976 ± 0.091,0.835 ± 0.021,0.911 ± 0.052
CN(C)CCC=C1c2ccccc2CCc2ccccc21,0.958 ± 0.036,0.997 ± 0.047,0.989 ± 0.016,0.952 ± 0.061,0.963 ± 0.046
OC(Cn1cncn1)(Cn1cncn1)c1ccc(F)cc1F,0.889 ± 0.033,0.883 ± 0.069,0.9295 ± 0.0064,1.09 ± 0.028,1.01 ± 0.054
N=C(N)NC(=N)Nc1ccccc1,0.96 ± 0.014,0.969 ± 0.034,0.958 ± 0.021,0.946 ± 0.052,0.99 ± 0.015
C[C@H](CCC(=O)O)[C@H]1CC[C@H]2[C@@H]3CC[C@@H]4CCCC[C@]4(C)[C@H]3CC[C@]12C,0.984 ± 0.016,1.06 ± 0.035,1.06 ± 0.09,0.905 ± 0.044,1.03 ± 0.059
CC(C)[C@@H](C)/C=C/[C@@H](C)[C@H]1CC[C@H]2C3=CCC4CC(=O)CC[C@]4(C)[C@H]3CC[C@]12C (stereo not given in full),0.975 ± 0.078,1.07 ± 0.05,1.08,1.06 ± 0.071,1.06 ± 0.021
COc1ccc(Cl)cc1C(=O)NCCc1ccc(S(=O)(=O)NC(=O)NC2CCCCC2)cc1,1.005 ± 0.0071,0.962 ± 0.082,0.976 ± 0.049,1.12 ± 0.13,1.14 ± 0.05
CCOC(=O)NNc1nncc2ccccc12,0.981 ± 0.07,1.01 ± 0.014,0.981 ± 0.056,0.85 ± 0.045,0.784 ± 0.069
C=C1c2c(Cl)ccc(O)c2C(=O)C2=C(O)[C@]3(O)C(=O)C(C(N)=O)=C(O)[C@@H](N(C)C)[C@@H]3[C@@H](O)[C@H]12.O=C(O)c1cc(S(=O)(=O)O)ccc1O,1.05 ± 0.021,1.02 ± 0.042,1.005 ± 0.0071,1.05 ± 0.25,0.893 ± 0.062
Cc1ccc(N(CC2=NCCN2)c2cccc(O)c2)cc1,1.01 ± 0.042,0.992 ± 0.2,1.02 ± 0.014,0.92 ± 0.039,0.94 ± 0.044
"COC(=O)[C@@H]1OC(=O)C2OC23[C@@]1(C)CCC1[C@]2(C)C(C[C@H](O)[C@]13C)C(C)(C)[C@H](OC(C)=O)C[C@@H]2OC(C)=O (stereo partly drawn) [7beta-HYDROXY-7-DESACETOXYKHIVORINIC ACID, METHYL ESTER]",1.01 ± 0.095,1.065 ± 0.0071,1.05,1.11 ± 0.18,1.03 ± 0.042
Cc1cc(NC(=O)C2=C(O)c3ccccc3S(=O)(=O)N2C)no1,1.04 ± 0.064,0.88 ± 0.036,1.004 ± 0.0085,0.945 ± 0.15,0.993 ± 0.18
CN(C)CCc1c[nH]c2ccc(C[C@H]3COC(=O)N3)cc12,0.931 ± 0.059,1.08 ± 0.078,1.04 ± 0.014,1.03 ± 0.021,0.95 ± 0.069
"C/C=C/C=C/[C@@H]1O[C@](O)([C@H](CC)C(=O)NC/C=C/C=C(\C)[C@@H](OC)[C@@H](C)[C@@H]2O[C@H](/C=C/C=C/C=C(\C)C(=O)c3c(O)ccn(C)c3=O)[C@H](O)[C@@H]2O)C[C@H](O)C1(C)C (single isomer, unassigned; isomere) [Heneicomycin (Isomere)]",0.948 ± 0.037,1.04 ± 0.14,1.035 ± 0.0071,1.05 ± 0.064,1.03 ± 0.021
CC(C)[N+](C)(CCOC(=O)C1c2ccccc2Oc2ccccc21)C(C)C,0.979 ± 0.021,1.01 ± 0.14,0.984 ± 0.017,1.06 ± 0.1,1.04 ± 0.06
COc1cc2c(cc1OC)Cc1cc(OC)c(OC)cc1Cc1cc(OC)c(OC)cc1C2,1.02 ± 0.055,0.97 ± 0.16,1.02 ± 0.033,1.1 ± 0.15,0.865 ± 0.045
C/C1=C\CCC(=O)C2CC(C)(C)C2CC1 (stereo not given),0.9755 ± 0.00071,0.908 ± 0.14,0.939 ± 0.012,0.918 ± 0.098,1.004 ± 0.0078
CCN(CC)C(=O)N1CCN(C)CC1,0.9275 ± 0.0035,0.89 ± 0.079,1.03 ± 0.021,0.981 ± 0.098,1.09 ± 0.021
CC1(C)O[C@@H]2C[C@H]3[C@@H]4CCC5=CC(=O)C=C[C@]5(C)[C@@]4(F)[C@@H](O)C[C@]3(C)[C@]2(C(=O)CO)O1,0.955 ± 0.027,0.965 ± 0.024,1.03 ± 0.042,1.09 ± 0.021,0.951 ± 0.051
Clc1ccc2c(c1)CCc1cccnc1C2=C1CCNCC1,0.992 ± 0.011,1.07 ± 0.021,0.97 ± 0.021,1 ± 0.015,1.12 ± 0.014
C[C@@H]1Cc2cc(O)cc(O)c2C(=O)O[C@H](C)CC(=O)O[C@H](CO)CC(=O)O[C@H](C)Cc2cc(O)cc(O)c2C(=O)O[C@H](C)CC(=O)O1,1.04 ± 0.11,1.14 ± 0.035,1.01 ± 0.062,0.938 ± 0.028,1.05 ± 0.05
CC(C)=CCC/C(C)=C\CO,0.992 ± 0.082,1.02 ± 0.042,1.1 ± 0.05,0.999 ± 0.016,0.964 ± 0.046
